Compounds with a hit are over-represented: about 11% of the library has one in this group of screens.
AmpC inh detg: AmpC beta-lactamase inhibition with detergent present; P00811; AmpC hydrolysis of nitrocefin, absorbance 480 nm, 0.01% Triton; Potency, µM (highest dose often 114 µM), without a hit: top-dose activity change, negative = inhibition, hits mostly inhibitors; 370,000 tested, 0.041% active;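 also: 0% = no-compound wells and -100% = no-enzyme wells; nearly all actives have a fitted effect of over 25% in size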
Target sequence (P00811 whole entry, looked up): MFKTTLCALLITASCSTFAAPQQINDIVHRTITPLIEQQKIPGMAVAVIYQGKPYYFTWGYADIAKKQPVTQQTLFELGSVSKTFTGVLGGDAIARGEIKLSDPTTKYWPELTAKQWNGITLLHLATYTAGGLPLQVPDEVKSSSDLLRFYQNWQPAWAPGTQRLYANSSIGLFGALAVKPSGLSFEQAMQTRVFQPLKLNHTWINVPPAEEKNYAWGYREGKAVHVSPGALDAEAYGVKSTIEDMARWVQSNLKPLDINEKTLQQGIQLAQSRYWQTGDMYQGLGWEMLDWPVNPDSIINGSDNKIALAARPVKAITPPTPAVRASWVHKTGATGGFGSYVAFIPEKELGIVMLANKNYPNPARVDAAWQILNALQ
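20 mM phosphate pH 7.0 + 0.01% (detergent screen) or 0.0001% Triton X-100; 5.3 nM AmpC reagent; cpd preinc 15 min RT; nitrocefin (800 uM stock) to start; A480 q20 s × 4 min; Activity was normalised to no-enzyme and no-compound control wells.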
AmpC no deterg: blocks E. coli AmpC beta-lactamase in detergent-free assay | AmpC nitrocefin hydrolysis, absorbance 480 nm, 0.0001% Triton | Potency, µM (doses to about 57.1 µM), for the others: at the highest dose activity change, negative = inhibition, hits mostly inhibitors | AID 485341 | 330,000 tested, 0.52% active | P00811;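 also: plate controls were no compound for no effect and no enzyme for full effect; nearly all actives have a fitted effect of over 20% in size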
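AmpC (5.3 nM in the dispensed reagent) in 20 mM phosphate pH 7.0 with 0.01% (detergent screen) or 0.0001% Triton X-100 was preincubated with compounds for 15 min at room temperature. Nitrocefin was then added from an 800 uM solution, and hydrolysis was followed at 480 nm.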
HCV inhibitor: HCV inhibition; Huh7.5.1 HCVcc-Cre infection, luciferase reporter, 44 h; Potency, µM (doses to about 41.8 µM), for inactives: top-dose activity change, negative = inhibition, most hits filed as inhibitors; 340,000 tested, 3.4% active; AID 651820
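Cells seeded at 1,000/well and cultured 4 h, then compounds added followed by HCVcc-Cre virus (~0.5 moi). After 44 h further culture, luciferase substrate was added, plates held 15 min at room temperature, and luminescence read for 15 sec.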
Pf growth 96h: P. falciparum growth inhibition at 96 hour, primary screen for plastid delayed-death inhibitors; P. falciparum luciferase reporter growth, 96 h; AID 504834; Potency, µM (top dose mostly 28.7 µM), inactives show top-dose activity change, negative = inhibition, usual class: inhibitors; 320,000 tested, 6.9% active
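P. falciparum expressing integrated firefly luciferase, in erythrocytes at 2% hematocrit, 0.05% parasitemia, incubated with compounds 96 h at 37 C, 5% CO2. Growth inhibition read as loss of luminescence; two-generation exposure targets delayed-death apicoplast inhibitors.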
AMA1 RON2 block: AMA1-RON2 (P. falciparum) interaction inhibition. Potency, µM (highest dose often 58.2 µM), for inactives: at the top dose activity change, negative = inhibition, usual class: inhibitors. AlphaScreen AMA1-biotinylated RON2 peptide binding. 360,000 tested, 0.2% active;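 also: 0% = vehicle wells and -100% = peptide control; nearly all actives have a fitted effect of over 45% in size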
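AMA1 (3D7) with his tag at 25 nM final met compounds first, then biotinylated RON2 peptide at 25 nM; detection used donor plus acceptor beads, 10 µg/mL apiece, read by AlphaScreen after 30 min at room temperature.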
Pf growth 48h: P. falciparum growth inhibition at 48 hours (one generation); P. falciparum luciferase growth in erythrocytes, 48 h; 310,000 tested, 5.9% active; AID 504832; Potency, µM (highest dose often 28.7 µM), for the others: at the highest dose activity change, negative = inhibition, hits mostly inhibitors
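Read-out is firefly luciferase luminescence from an integrated reporter in P. falciparum, so falling signal marks reduced parasite growth. Infected erythrocytes were at 2% hematocrit and 0.1% parasitemia (final) in Albumax-supplemented RPMI 1640.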
The depositor's hits bear a star; ? = inconclusive; · = not tested or not shown. Calls follow the shape of the dose curve; as a rule, active = well fitted curve in the direction sought with a large enough effect; inconclusive = small, poorly fitted or top-dose-only effect, or another doubt; inactive = no such curve, though single readings can be large; an effect the other way counts as inactive or inconclusive. Unless noted, % is scaled to controls: 0 for no effect and ±100 for the full control effect; potency is read from the fitted curve at half-maximal effect.

SMILES | AmpC inh detg | AmpC no deterg | HCV inhibitor | Pf growth 96h | AMA1 RON2 block | Pf growth 48h
COC(=O)c1cc2occc2n1Cc1nc(-c2ccccc2)oc1C | 7% | · | · | · | · | ·
O=C(CCc1ccccc1)Nc1ccc(S(=O)(=O)N2CCOCC2)cc1 | 4% | -9% | -20% | 9% | 11% | ?
CCCCCSc1nc2c(c(=O)[nH]c(=O)n2C)n1C | -12% | -18% | 20% | 17% | -3% | ·
COc1ccc(-c2cc(=O)oc3c(C)c(OC(C)C(=O)Nc4ccc(CN5CCOCC5)cc4)ccc23)cc1 (stereo not drawn) | 4% | 144% | 13µM* | 3.7µM* | -15% | 7.4µM*
CCOc1ccc(-c2n[nH]c(C)c2-c2ccccc2OC)c(O)c1 | 2% | -16% | ? | -28% | -30% | 3.3µM*
Cc1ccccc1NC(=O)CN1C(=O)CSc2ccc(S(=O)(=O)N3CCCCC3)cc21 | 1% | -46% | -3% | -4% | -1% | ?
Cc1cccc(Nc2ncnc3nc[nH]c23)c1 | -8% | -19% | -15% | ? | -4% | 67%
CC1CCN(S(=O)(=O)c2ccc3c(c2)N(CC(=O)N2CCN(c4ccccc4)CC2)C(=O)CO3)CC1 | -4% | · | · | · | · | ·
Cc1nccn1S(=O)(=O)c1ccc(Br)cc1Br | 0% | -26% | ? | 13µM* | -13% | 1.9µM*
CCC(C)C(=O)Nc1nc(C)c(-c2csc(Nc3cc(Cl)ccc3OC)n2)s1 (stereo not drawn) | -7% | -30% | ? | 15µM* | 1% | 10µM*
O=C(c1ccc(COc2ccccc2Cl)o1)N1CCCC1 | -3% | 37% | -26% | ? | 15% | -4%
CCc1nccc2c1[nH]c1ccccc12 | -14% | -4% | 11µM* | ? | -4% | 0%
COc1ccc(OCC(=O)NNC(=O)C(=O)Nc2ccccc2)cc1 | · | -6% | -17% | · | 61% | ·
Clc1ccccc1-c1nnc(SCc2nc(-c3ccccc3)no2)n1-c1ccccc1 | 2% | · | · | · | · | ·
COc1ccc(COc2cc(-c3cccc(OC)c3)nc3ccc(NC(=O)c4ccc(C)cc4)cc23)cc1 | -4% | -12% | ? | 3.3µM* | -6% | ?
COc1ccc(CNC(=O)[C@H](C)NC(=O)C2CCN(C(=O)[C@H](CCSC)NC(=O)OC(C)(C)C)CC2)cc1 | -9% | 163% | -23% | -12% | 3% | -18%
O=C(c1cc(-c2ccccc2)n[nH]1)N1CCN(S(=O)(=O)c2ccccc2)CC1 | ? | -13% | 0% | ? | -3% | 3.7µM*
COc1ccc(C)cc1NC(=O)Cn1cc(S(=O)(=O)N2CCC(C)CC2)c2ccccc2c1=O | 14% | · | · | · | · | ·
O=C(CSc1nnnn1C1CC1)N1CCN(c2ccc(O)cc2)CC1 | -6% | 0% | 6% | ? | -8% | ?
C=C(C)CSc1cc(C)c(C#N)c2nc3ccccc3n12 | 9% | -2% | 11µM* | ? | 10% | ?
COc1ccccc1NC(=O)/C(=C\c1cccnc1)NC(=O)c1ccc(C)cc1 | 5% | 2% | 6% | 10µM* | 4% | -8%
O=C(Cn1c(=O)n(Cc2ccc(F)cc2)c(=O)c2sc3ccccc3c21)NCc1ccccc1 | 17% | · | · | · | · | ·
CCN(CC)S(=O)(=O)c1ccc(NC(=O)c2cc(C(=O)OC)cc([N+](=O)[O-])c2)cc1 | -3% | 1% | ? | -20% | 16% | ?
CCc1nn(CC(=O)NCCc2ccc(OC)cc2OC)c(=O)c2cc3sccc3n12 | -2% | · | · | · | · | ·
O=C(CSc1nc(-c2cccs2)cc(C(F)(F)F)n1)Nc1cc(OCC(F)(F)C(F)F)cc([N+](=O)[O-])c1 | -2% | -16% | 3.5µM* | ? | -24% | ?
COC(=O)CCCC(=O)N1CCCC(C(=O)c2ccc(OC)cc2C)C1 (stereo not drawn) | 10% | 34% | 2% | 15µM* | 14% | 4%
OCC1CCCCN1CC(O)COC(c1ccc(F)cc1)c1ccc(F)cc1 (stereo not drawn) | 0% | 40% | ? | ? | 3% | 9.3µM*
Cc1ccc(C)c(NS(=O)(=O)c2ccc3oc(=O)c4ncn(C)c4c3c2)c1 | 19% | · | · | · | · | ·
